Common to all, as to assay: DAPPL (digital affinity profiling via proximity ligation, sequencing); 10 mM Tris-HCl pH 7.5, 50 mM NaCl, 1 mM DTT, 4% glycerol, room temperature, 30 min; GST-TFs on glutathione beads, 16-mer random dsDNA library, 0.1% formaldehyde crosslink after washing; high values mean tight binding
In experiment [1] the target is T1, FLI1 (Homo sapiens, UniProt Q01543 1-452).
T1 sequence: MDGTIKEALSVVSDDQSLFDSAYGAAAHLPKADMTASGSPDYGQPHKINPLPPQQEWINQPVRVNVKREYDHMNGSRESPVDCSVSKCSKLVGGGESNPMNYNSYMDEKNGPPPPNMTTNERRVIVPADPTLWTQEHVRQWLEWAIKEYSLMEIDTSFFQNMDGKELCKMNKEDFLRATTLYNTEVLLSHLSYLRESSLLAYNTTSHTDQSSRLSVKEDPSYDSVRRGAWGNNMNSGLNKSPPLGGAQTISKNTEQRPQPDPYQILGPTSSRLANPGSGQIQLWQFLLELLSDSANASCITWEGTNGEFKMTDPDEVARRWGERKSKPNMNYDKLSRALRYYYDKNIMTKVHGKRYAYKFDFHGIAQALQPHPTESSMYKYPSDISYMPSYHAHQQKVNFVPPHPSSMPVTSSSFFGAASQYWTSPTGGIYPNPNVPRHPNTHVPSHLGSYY
The settings on record: protein: recombinant; tags: N-terminal GST; dsDNA, one strand shown. A digest of the protocol:
(§1)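 After expression in yeast as GST fusions, human transcription factors were bound to glutathione beads, DNA-barcoded and mixed with a tag-only sample. The pools were incubated with 200 nmole of a 16-mer random double-stranded DNA library in Tris/NaCl/DTT/glycerol buffer (30 min, room temperature), washed and crosslinked with 0.1% formaldehyde. Proximity ligation with BsaI/T4 ligase ran for 1 h at 37 °C, before PCR amplification and sequencing on an Illumina NextSeq500. Binding signal is a hexamer's read frequency for a factor divided by its frequency for the tag-only sample.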

For experiment [2], the target named is T2, ELK1 (Homo sapiens, UniProt P19419 1-428).
T2 sequence: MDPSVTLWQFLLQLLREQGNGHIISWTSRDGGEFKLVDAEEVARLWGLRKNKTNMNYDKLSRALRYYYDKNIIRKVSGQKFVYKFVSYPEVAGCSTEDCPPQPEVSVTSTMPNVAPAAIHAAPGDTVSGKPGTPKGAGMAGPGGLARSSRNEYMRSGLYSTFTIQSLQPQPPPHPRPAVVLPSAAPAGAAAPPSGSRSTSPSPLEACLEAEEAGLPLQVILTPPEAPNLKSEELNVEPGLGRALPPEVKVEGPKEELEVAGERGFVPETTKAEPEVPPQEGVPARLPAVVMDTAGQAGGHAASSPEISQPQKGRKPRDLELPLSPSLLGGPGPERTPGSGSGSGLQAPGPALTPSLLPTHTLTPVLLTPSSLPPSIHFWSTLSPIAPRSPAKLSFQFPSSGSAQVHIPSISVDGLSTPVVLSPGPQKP
The settings on record: protein: recombinant; tags: N-terminal GST; dsDNA, one strand shown. A digest of the protocol: as §1

The target in experiment [3] is T3, GABPA (Homo sapiens, UniProt Q06546 1-454).
T3 sequence: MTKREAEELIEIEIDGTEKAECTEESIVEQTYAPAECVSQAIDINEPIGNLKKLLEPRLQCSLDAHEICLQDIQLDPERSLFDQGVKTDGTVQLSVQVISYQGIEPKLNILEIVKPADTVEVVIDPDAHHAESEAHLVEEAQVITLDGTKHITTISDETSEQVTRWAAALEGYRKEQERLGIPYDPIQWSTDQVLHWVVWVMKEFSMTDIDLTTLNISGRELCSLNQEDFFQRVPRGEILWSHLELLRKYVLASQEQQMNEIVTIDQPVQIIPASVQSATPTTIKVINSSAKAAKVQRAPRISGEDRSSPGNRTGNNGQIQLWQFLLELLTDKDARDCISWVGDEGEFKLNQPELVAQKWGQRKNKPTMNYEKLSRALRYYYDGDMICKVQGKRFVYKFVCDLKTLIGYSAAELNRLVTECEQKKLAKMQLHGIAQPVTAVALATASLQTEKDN
As to conditions: protein: recombinant; tags: N-terminal GST; dsDNA, one strand shown. A digest of the protocol: as §1

Experiment [4] deals with T4, ERG (Homo sapiens, UniProt P11308 1-479).
T4 sequence: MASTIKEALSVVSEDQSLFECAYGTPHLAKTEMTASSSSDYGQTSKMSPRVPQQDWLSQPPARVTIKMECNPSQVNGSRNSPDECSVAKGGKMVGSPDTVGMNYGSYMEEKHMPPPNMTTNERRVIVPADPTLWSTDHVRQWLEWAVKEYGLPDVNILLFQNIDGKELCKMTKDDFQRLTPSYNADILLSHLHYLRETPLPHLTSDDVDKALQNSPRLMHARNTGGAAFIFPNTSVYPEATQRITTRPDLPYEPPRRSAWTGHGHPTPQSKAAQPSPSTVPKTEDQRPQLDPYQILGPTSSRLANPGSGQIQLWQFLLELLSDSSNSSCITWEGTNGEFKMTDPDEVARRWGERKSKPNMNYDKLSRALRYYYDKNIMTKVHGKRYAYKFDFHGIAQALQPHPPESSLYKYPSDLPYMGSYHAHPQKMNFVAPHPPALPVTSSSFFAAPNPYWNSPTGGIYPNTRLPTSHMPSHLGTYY
The settings on record: protein: recombinant; tags: N-terminal GST; dsDNA, one strand shown. A digest of the protocol: as §1

For experiment [5], the target named is ELF1 (Homo sapiens, UniProt P32519 1-619). As to conditions: protein: recombinant; tags: N-terminal GST; dsDNA, one strand shown. A digest of the protocol: as §1
Chain of ELF1 (P32519 whole entry): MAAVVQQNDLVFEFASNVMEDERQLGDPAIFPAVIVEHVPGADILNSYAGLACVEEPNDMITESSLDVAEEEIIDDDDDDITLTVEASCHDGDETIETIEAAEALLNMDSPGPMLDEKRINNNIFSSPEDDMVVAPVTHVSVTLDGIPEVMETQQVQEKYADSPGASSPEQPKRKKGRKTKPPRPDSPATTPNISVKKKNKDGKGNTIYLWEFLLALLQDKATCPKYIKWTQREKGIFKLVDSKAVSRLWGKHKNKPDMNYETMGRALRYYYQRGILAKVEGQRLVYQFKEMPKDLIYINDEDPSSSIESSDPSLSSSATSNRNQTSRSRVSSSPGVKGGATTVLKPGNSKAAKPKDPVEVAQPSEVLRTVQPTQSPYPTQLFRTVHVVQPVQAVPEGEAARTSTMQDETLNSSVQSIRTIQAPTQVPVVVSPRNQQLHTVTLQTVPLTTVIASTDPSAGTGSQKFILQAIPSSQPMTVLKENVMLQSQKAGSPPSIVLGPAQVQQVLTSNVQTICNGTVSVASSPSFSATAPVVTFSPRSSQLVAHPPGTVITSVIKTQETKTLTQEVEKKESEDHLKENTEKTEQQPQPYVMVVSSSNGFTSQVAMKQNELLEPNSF
The target of experiment [6] is T5, EHF (Homo sapiens, UniProt Q9NZC4 1-300).
T5 sequence: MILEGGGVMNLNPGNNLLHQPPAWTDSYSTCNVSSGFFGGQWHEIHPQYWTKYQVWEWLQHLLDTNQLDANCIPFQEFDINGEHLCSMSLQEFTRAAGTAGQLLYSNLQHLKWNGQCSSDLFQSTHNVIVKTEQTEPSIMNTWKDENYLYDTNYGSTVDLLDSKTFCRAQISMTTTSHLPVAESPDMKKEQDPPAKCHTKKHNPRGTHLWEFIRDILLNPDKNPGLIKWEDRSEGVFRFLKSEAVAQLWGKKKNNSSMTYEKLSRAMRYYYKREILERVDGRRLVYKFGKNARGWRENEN
As to conditions: protein: recombinant; tags: N-terminal GST; dsDNA, one strand shown. A digest of the protocol:
as §1

Experiment [7] deals with SPI1 (Homo sapiens, UniProt P17947 1-270). The settings on record: protein: recombinant; tags: N-terminal GST; dsDNA, one strand shown. A digest of the protocol: as §1
The target in experiment [8] is SPIB (Homo sapiens, UniProt Q01892 1-262). As to conditions: protein: recombinant; tags: N-terminal GST; dsDNA, one strand shown. A digest of the protocol: as §1
Chain of SPIB (Q01892 whole entry): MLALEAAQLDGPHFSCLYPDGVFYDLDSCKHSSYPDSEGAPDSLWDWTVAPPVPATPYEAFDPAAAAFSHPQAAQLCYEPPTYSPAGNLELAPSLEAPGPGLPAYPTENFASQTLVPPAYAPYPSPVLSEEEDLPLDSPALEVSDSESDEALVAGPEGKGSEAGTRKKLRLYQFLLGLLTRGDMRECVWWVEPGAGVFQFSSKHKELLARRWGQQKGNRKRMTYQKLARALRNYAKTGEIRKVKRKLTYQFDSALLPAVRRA
The target in experiment [9] is T6, ELK3 (Homo sapiens, UniProt P41970 1-407).
T6 sequence: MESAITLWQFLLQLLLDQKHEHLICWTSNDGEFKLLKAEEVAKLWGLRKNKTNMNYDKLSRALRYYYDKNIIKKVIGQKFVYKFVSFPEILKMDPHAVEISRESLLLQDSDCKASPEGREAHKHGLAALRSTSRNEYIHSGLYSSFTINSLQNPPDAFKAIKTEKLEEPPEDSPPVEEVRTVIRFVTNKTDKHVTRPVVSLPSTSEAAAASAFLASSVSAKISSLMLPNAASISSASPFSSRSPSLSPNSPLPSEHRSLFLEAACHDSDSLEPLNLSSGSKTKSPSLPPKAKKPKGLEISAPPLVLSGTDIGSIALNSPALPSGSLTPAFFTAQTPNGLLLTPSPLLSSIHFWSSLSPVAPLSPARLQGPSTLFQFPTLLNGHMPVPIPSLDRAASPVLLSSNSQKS
As to conditions: protein: recombinant; tags: N-terminal GST; dsDNA, one strand shown. A digest of the protocol:
as §1

For experiment [10], the target named is T7, FEV (Homo sapiens, UniProt Q99581 1-238).
T7 sequence: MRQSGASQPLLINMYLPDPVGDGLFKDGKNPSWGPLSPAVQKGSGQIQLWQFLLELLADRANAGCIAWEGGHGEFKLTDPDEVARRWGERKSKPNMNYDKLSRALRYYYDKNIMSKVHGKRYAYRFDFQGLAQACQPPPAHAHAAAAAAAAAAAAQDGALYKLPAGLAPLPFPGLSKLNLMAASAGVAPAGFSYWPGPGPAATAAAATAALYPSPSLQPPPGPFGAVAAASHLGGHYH
As to conditions: protein: recombinant; tags: N-terminal GST; dsDNA, one strand shown. A digest of the protocol: as §1

The target in experiment [11] is ETV5 (Homo sapiens, UniProt P41161 1-510). The settings on record: protein: recombinant; tags: N-terminal GST; dsDNA, one strand shown. A digest of the protocol:
as §1

In experiment [12] the target is HSF1 (Homo sapiens, UniProt Q00613 1-529). As to conditions: protein: recombinant; tags: N-terminal GST; chain copies: 3; dsDNA, one strand shown. A digest of the protocol:
as §1

The target of experiment [13] is T8, SPIC (Homo sapiens, UniProt Q8N5J4 1-248).
T8 sequence: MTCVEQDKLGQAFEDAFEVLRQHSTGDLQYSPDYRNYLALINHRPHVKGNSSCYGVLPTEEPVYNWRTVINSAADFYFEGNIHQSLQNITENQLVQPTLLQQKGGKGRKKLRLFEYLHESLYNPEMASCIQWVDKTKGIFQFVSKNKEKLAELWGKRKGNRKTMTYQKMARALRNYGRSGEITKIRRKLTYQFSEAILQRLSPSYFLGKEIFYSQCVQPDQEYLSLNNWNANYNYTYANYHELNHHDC
As to conditions: protein: recombinant; tags: N-terminal GST; dsDNA, one strand shown. A digest of the protocol:
as §1

Experiment [14] deals with ELF4 (Homo sapiens, UniProt Q99607 1-663). As to conditions: protein: recombinant; tags: N-terminal GST; dsDNA, one strand shown. A digest of the protocol: as §1
Chain of ELF4 (Q99607 whole entry): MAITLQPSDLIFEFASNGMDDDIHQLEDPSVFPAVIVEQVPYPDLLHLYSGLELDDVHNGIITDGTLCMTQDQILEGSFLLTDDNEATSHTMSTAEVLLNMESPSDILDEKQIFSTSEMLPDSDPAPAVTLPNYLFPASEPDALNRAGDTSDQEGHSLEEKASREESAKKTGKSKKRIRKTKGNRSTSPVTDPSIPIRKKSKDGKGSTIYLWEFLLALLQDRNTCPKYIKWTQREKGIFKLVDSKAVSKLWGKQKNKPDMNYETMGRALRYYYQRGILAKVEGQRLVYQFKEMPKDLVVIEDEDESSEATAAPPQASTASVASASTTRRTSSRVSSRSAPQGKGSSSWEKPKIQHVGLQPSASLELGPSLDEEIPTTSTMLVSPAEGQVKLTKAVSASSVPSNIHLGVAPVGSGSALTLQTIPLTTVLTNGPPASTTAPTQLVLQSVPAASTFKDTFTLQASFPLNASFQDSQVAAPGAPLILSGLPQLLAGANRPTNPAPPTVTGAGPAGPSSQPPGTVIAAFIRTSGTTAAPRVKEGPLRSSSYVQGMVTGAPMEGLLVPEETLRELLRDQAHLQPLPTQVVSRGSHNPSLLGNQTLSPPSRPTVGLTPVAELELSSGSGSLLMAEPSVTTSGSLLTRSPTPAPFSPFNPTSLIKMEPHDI
Experiment [15] concerns the target T9, ELK4 (Homo sapiens, UniProt P28324-2 1-405).
T9 sequence: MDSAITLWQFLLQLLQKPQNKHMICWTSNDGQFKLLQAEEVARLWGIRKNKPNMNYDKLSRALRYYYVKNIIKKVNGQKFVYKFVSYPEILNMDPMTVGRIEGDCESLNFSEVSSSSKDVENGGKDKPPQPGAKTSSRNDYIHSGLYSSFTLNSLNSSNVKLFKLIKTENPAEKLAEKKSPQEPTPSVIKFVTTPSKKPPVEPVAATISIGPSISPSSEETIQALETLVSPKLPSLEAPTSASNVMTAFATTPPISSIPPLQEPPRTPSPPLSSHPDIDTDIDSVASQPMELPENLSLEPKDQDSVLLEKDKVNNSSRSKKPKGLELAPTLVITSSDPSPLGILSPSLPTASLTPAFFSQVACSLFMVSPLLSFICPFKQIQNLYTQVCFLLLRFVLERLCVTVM
As to conditions: protein: recombinant; tags: N-terminal GST; dsDNA, one strand shown. A digest of the protocol:
as §1

The target in experiment [16] is T10, ETV2 (Homo sapiens, UniProt O00321 1-342).
T10 sequence: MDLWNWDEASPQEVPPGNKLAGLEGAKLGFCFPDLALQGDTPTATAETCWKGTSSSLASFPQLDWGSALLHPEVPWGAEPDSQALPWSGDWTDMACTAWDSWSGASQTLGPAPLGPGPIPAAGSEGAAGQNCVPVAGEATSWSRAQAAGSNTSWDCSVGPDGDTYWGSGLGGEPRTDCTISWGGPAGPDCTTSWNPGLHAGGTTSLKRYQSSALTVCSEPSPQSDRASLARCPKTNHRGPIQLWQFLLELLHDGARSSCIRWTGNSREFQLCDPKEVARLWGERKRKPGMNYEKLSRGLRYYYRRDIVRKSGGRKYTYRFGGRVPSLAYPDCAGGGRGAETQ
As to conditions: protein: recombinant; tags: N-terminal GST; dsDNA, one strand shown. A digest of the protocol:
as §1

The target in experiment [17] is T11, ELF3 (Homo sapiens, UniProt P78545 1-371).
T11 sequence: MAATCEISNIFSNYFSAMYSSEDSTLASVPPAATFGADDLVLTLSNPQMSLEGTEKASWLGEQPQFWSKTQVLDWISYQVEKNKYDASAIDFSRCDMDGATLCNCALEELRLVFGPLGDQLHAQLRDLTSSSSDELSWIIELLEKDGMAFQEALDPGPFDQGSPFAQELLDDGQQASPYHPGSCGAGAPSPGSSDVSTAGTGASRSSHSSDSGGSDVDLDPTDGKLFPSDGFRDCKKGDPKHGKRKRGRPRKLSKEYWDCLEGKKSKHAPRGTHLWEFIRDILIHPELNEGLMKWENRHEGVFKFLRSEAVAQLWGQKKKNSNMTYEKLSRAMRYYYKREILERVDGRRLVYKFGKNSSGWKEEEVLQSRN
As to conditions: protein: recombinant; tags: N-terminal GST; dsDNA, one strand shown. A digest of the protocol:
as §1

Experiment [18] deals with ETV1 (Homo sapiens, UniProt P50549 1-477). As to conditions: protein: recombinant; tags: N-terminal GST; dsDNA, one strand shown. A digest of the protocol:
as §1

Chain of ETV1 (P50549 whole entry): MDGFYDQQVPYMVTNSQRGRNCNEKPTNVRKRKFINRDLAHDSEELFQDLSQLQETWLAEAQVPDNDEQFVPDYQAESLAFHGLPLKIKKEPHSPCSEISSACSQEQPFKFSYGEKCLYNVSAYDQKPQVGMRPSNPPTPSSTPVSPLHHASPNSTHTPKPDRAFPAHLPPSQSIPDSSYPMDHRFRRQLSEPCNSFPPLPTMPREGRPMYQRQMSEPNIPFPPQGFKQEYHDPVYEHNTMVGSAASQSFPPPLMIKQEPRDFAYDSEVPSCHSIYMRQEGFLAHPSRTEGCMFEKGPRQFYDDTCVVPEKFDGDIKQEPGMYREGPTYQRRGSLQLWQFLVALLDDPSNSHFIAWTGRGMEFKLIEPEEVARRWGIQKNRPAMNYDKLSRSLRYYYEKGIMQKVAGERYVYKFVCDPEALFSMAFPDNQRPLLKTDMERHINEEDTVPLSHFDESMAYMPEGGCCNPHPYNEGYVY
Chain of HSF1 (Q00613 whole entry): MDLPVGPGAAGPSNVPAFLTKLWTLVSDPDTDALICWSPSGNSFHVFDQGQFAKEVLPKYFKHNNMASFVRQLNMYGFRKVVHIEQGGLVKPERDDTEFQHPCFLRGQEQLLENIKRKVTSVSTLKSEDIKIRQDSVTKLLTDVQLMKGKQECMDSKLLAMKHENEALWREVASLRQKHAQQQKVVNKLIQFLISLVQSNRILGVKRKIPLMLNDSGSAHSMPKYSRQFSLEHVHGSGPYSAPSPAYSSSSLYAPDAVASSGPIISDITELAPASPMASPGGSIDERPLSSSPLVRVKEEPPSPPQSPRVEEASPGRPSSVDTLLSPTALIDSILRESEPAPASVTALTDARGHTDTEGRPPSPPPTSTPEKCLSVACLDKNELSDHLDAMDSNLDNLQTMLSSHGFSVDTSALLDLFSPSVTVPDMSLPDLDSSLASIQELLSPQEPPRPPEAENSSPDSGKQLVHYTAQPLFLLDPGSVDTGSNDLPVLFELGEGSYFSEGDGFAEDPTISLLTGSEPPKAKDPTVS
Chain of ETV5 (P41161 whole entry): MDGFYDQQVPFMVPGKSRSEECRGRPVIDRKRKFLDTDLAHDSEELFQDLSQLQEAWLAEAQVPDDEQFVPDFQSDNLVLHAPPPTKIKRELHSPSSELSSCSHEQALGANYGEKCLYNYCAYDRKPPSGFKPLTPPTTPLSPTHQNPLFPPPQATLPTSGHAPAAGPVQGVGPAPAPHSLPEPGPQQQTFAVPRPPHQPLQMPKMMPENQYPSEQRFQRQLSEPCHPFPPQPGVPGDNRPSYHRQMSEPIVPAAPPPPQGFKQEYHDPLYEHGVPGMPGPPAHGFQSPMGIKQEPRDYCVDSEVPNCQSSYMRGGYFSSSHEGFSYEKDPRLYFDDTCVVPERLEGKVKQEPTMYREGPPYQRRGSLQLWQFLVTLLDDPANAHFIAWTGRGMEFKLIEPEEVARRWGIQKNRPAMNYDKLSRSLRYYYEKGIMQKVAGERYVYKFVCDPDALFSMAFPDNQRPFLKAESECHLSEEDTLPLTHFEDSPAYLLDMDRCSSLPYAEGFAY

In the case of CACTGC, the binding signal was 1.45 fold enrichment (6-mer frequency, TF over GST control) in experiment [1]; 1.46 fold enrichment (6-mer frequency, TF over GST control) in experiment [2]; 1.32 fold enrichment (6-mer frequency, TF over GST control) in experiment [3]; 1.41 fold enrichment (6-mer frequency, TF over GST control) in experiment [4]; 1.44 fold enrichment (6-mer frequency, TF over GST control) in experiment [5]; 1.58 fold enrichment (6-mer frequency, TF over GST control) in [6]. Further, the binding signal is 1.38 fold enrichment (6-mer frequency, TF over GST control) in [7]; 1.44 fold enrichment (6-mer frequency, TF over GST control) in [8]; 1.51 fold enrichment (6-mer frequency, TF over GST control) in [9]; 1.38 fold enrichment (6-mer frequency, TF over GST control) in experiment [10]; 1.37 fold enrichment (6-mer frequency, TF over GST control) in experiment [11]; 1.04 fold enrichment (6-mer frequency, TF over GST control) in [12]. The binding signal in experiment [13] was 1.46 fold enrichment (6-mer frequency, TF over GST control); in [14], 1.32 fold enrichment (6-mer frequency, TF over GST control); in experiment [15], 1.43 fold enrichment (6-mer frequency, TF over GST control); in experiment [16], 1.28 fold enrichment (6-mer frequency, TF over GST control); in experiment [17], 1.15 fold enrichment (6-mer frequency, TF over GST control); in experiment [18], 1.36 fold enrichment (6-mer frequency, TF over GST control).

(Values after article PMC7862700, “An all-to-all approach to the identification of sequence-specific readers for epigenetic DNA modifications on cytosine”.)
